Data published in PubChem BioAssay.
Calls of active or inactive are those of the source.

Experiments:
[1] = binders of probe aFSTL3 on microarray, primary screen, stem cell growth factor project, biochemical, small-molecule microarray, fluorescence 635/667 (AID 1064); conditions: higher = more signal;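 note: measures binding of the biotinylated anti-FSTL3 antibody to printed compounds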
[2] = binders from COS7 lysate, DM2A8 probe, primary screen, torsin A project, cell lysate, small-molecule microarray, fluorescence 635/667 (AID 1065); conditions: higher = more signal, COS7 lysate expressing mutant human TOR1A
[3] = binders of probe aFGF2 on microarray, primary screen, stem cell growth factor project, biochemical, small-molecule microarray, fluorescence 635/667 (AID 1067); conditions: higher = more signal;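 note: measures binding of biotinylated aFGF2 protein to printed compounds on slides; z-score merges feature fluorescence and signal-to-noise across triplicate slides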
[4] = binders of probe aFGF10 on microarray, primary screen, stem cell growth factor project, biochemical, small-molecule microarray, fluorescence 635/667 (AID 1071); conditions: higher = more signal;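 note: score merges 667 nm spot intensity and signal to noise from triplicate slides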
[5] = molecular target: Neurogenic locus notch homolog protein 2 (Homo sapiens) (UniProt Q04721); experiment: Notch2 binders on small-molecule microarrays, primary screen, biochemical, small-molecule microarray, 635 nm fluorescence, stem cell growth factors (AID 1073); conditions: Notch2 binding, higher = more signal
[6] = molecular target: Pro-neuregulin-1, membrane-bound isoform (Homo sapiens) (UniProt Q02297); experiment: NRG1 binders on small-molecule microarrays, primary screen, psychiatric disease protein project, biochemical, small-molecule microarray, fluorescence 635/667 (AID 1075); conditions: NRG1 binding, 635 nm fluorescence, higher = more signal;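 note: score combines 667 nm spot fluorescence with signal to noise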
[7] = tested on: Neuregulin-1 EGF-like domain; experiment: binders of neuregulin-1 EGF-like domain, primary screen, biochemical, small-molecule microarray, 635 nm fluorescence (AID 1081); conditions: small-molecule microarray binding, higher = more signal;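 note: binding of the protein to compounds printed on small-molecule microarray slides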
[8] = FRG1 promoter luciferase signal modulators, primary screen, FRG1 inhibition for FSHD, cell-based, C2C12 myotubes, firefly/Renilla luciferase, luminescence (AID 1084); conditions: higher = more signal, called active from +8 up or from −8 down
[9] = binders of probe aFST on microarray, primary screen, stem cell growth factor project, biochemical, small-molecule microarray, fluorescence 635/667 (AID 1086); conditions: higher = more signal;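 note: score merges 667 nm fluorescence with signal-to-noise of each printed compound spot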
[10] = binders of probe aHhip on microarray, primary screen, stem cell growth factor project, biochemical, small-molecule microarray, fluorescence 635/667 (AID 1087); conditions: higher = more signal;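 note: score merges spot fluorescence at 667nm with spot signal to noise ratio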

Chain of Neurogenic locus notch homolog protein 2 (Homo sapiens) (Q04721 whole entry, looked up, canonical isoform): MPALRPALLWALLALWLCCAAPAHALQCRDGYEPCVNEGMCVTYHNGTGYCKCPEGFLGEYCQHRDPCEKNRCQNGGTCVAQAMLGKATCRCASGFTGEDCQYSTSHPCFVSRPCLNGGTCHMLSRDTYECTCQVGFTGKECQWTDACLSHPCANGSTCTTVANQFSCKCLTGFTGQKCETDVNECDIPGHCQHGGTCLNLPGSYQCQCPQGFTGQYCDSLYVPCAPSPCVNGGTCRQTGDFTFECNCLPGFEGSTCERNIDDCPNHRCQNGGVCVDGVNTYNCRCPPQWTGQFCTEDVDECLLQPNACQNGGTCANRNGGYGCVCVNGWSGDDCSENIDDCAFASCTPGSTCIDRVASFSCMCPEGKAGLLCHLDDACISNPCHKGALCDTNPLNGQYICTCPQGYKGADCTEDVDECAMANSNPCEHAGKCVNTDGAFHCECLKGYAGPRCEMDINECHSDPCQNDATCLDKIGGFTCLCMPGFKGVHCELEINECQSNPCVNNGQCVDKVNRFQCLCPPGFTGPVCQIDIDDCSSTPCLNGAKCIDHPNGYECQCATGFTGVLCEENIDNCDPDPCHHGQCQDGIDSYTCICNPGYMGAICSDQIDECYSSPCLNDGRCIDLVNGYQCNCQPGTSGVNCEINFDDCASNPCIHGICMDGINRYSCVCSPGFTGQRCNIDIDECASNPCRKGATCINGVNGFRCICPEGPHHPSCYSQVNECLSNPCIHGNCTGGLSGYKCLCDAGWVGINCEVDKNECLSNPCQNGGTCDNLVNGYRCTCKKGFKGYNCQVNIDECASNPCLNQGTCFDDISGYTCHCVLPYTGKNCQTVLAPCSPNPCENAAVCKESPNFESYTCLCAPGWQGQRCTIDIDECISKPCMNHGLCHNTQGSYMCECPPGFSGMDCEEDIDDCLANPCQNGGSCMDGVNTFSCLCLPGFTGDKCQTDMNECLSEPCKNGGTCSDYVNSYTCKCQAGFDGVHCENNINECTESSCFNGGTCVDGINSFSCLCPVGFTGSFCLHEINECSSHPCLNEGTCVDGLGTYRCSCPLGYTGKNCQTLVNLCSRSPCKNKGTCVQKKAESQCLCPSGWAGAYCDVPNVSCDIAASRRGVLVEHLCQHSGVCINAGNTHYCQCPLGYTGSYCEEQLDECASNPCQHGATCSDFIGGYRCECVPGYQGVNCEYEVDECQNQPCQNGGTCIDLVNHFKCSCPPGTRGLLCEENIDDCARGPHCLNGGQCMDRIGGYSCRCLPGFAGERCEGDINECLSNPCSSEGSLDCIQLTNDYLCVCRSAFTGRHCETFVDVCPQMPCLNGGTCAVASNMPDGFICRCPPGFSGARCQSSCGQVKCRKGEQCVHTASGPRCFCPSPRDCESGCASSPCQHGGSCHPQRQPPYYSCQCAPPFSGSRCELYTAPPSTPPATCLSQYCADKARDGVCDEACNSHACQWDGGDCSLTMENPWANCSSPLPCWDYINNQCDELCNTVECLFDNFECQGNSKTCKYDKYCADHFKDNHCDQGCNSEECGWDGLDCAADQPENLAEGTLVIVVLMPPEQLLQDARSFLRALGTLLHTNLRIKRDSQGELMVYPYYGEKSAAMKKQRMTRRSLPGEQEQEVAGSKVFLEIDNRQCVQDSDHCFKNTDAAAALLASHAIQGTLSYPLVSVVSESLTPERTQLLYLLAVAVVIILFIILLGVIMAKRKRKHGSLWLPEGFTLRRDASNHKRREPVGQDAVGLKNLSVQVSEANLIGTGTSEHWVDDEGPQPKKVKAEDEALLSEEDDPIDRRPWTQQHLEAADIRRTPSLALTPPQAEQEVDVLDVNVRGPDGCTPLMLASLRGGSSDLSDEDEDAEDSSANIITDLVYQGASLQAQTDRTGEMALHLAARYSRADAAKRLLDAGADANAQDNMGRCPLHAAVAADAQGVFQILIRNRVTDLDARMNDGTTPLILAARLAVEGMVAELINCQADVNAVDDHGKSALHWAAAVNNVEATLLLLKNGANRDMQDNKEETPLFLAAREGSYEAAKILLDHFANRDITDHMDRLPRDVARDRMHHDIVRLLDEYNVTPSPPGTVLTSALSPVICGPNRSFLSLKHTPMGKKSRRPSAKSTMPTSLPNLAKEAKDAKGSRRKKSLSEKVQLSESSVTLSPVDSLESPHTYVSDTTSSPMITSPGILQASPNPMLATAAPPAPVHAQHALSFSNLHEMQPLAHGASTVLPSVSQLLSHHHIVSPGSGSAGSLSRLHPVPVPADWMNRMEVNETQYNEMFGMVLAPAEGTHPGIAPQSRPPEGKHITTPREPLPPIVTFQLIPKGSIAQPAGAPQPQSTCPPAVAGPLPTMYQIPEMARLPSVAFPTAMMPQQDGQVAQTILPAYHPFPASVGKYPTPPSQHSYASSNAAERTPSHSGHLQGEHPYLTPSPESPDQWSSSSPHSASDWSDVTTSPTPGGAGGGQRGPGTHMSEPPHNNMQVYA
Chain of Pro-neuregulin-1, membrane-bound isoform (Homo sapiens) (Q02297 whole entry, looked up, the tested form may be a part, canonical isoform): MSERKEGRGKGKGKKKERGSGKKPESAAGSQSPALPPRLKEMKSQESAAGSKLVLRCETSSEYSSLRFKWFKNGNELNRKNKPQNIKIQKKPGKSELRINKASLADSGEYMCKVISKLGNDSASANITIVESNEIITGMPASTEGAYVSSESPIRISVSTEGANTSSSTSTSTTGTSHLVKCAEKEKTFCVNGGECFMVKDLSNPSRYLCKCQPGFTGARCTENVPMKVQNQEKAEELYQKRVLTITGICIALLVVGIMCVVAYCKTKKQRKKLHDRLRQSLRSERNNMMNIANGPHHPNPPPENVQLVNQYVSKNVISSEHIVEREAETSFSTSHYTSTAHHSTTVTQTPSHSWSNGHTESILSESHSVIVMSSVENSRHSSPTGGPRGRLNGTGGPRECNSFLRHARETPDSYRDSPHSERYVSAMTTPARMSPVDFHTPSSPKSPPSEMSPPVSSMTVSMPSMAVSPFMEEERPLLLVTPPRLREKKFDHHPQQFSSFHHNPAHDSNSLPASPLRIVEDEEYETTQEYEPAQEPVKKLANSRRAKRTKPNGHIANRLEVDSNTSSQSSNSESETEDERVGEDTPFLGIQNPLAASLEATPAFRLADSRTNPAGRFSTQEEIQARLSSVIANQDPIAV

Compound: CN1C(=O)C2C=CC(C(O)c3ccccc3)N(N3CCCCC3)C2C1=O (stereo not given)
- composite z-score [1]: -0.239
- composite z-score [2]: 0.876
- composite z-score [3]: 0.054
- composite z-score [4]: 1.02
- composite z-score [5]: 1.42
- composite z-score [6]: 1.62
- composite z-score [7]: 1.02
- z-score [8]: -1.13 (inactive)
- composite z-score [9]: 0.406
- composite z-score [10]: -0.0346

Compound: [N-]=[N+]=NCc1ccccc1C[C@@]1(C(=O)NCC(O)CO)N=C(c2ccc(OCCCO)cc2)O[C@@H]1c1ccccc1 (stereo not given in full)
- composite z-score [1]: 1.03
- composite z-score [2]: 0.0102
- composite z-score [3]: -0.0459
- composite z-score [4]: 0.206
- composite z-score [5]: 0.111
- composite z-score [6]: 0.768
- composite z-score [7]: 0.952
- z-score [8]: -1.26 (inactive)
- composite z-score [9]: -0.12
- composite z-score [10]: -0.132

Compound: COCCCNC(=O)[C@@]1(Cc2ccccc2)N=C(c2ccc(OCCCO)cc2)O[C@H]1c1ccccc1CN=[N+]=[N-]
- composite z-score [1]: 0.988
- composite z-score [2]: 1.35
- composite z-score [3]: 0.0762
- composite z-score [4]: 0.806
- composite z-score [5]: 1.25
- composite z-score [6]: 1.74
- composite z-score [7]: 1.11
- z-score [8]: -0.989 (inactive)
- composite z-score [9]: 1.54
- composite z-score [10]: -0.194

Compound: CCCCCCCCCCC(O)C1C=CC2C(=O)NC(=O)C2N1Nc1ccc(Cl)cc1Cl (stereo not given)
- composite z-score [1]: 0.133
- composite z-score [2]: -1.22
- composite z-score [3]: -0.0667
- composite z-score [4]: 0.159
- composite z-score [5]: -0.218
- composite z-score [6]: 1.02
- composite z-score [7]: 0.436
- z-score [8]: 1.32 (inactive)
- composite z-score [9]: 0.0804
- composite z-score [10]: -0.0237

Compound: C=CCC(OC(C)=O)[C@@H]1[C@@H](N(Cc2cc3ccccc3o2)C(=O)Cc2ccc(OC)cc2)c2cc(OCCCO)ccc2N1C(=O)c1ccc2ccccc2c1 (stereo not given in full)
- composite z-score [1]: 0.0894
- composite z-score [2]: 0.196
- composite z-score [3]: -0.062
- composite z-score [4]: 0.0575
- composite z-score [5]: -0.709
- composite z-score [6]: -0.336
- composite z-score [7]: -0.0601
- z-score [8]: -0.194 (inactive)
- composite z-score [9]: -0.005
- composite z-score [10]: 0.0505

Compound: COc1ccccc1CN1C(=O)c2ccccc2[C@@H](C(=O)NCc2ccccc2)[C@@H]1c1ccc(CO)cc1
- composite z-score [1]: -0.232
- composite z-score [2]: 0.939
- composite z-score [3]: -0.171
- composite z-score [4]: -0.298
- composite z-score [5]: 0.0668
- composite z-score [6]: 1.1
- composite z-score [7]: 1.26
- z-score [8]: -2.9 (inactive)
- composite z-score [9]: 0.635
- composite z-score [10]: -0.34

Compound: CC(C)Cc1ccc(CN2CC[C@@H](N)C2)cc1
- composite z-score [1]: -0.103
- composite z-score [2]: -0.816
- composite z-score [3]: -0.219
- composite z-score [4]: -0.711
- composite z-score [5]: -1.3
- composite z-score [6]: -0.505
- composite z-score [7]: -1.11
- z-score [8]: -0.132 (inactive)
- composite z-score [9]: -0.635
- composite z-score [10]: -0.0193

Compound: CCCCC(=C=CC[C@@H](O)c1ccc(CO)o1)CCO
- composite z-score [1]: -0.369
- composite z-score [2]: 0.152
- composite z-score [3]: -0.0602
- composite z-score [4]: 0.143
- composite z-score [5]: -0.168
- composite z-score [6]: 0.457
- composite z-score [7]: 1.19
- z-score [8]: 0.161 (inactive)
- composite z-score [9]: -0.118
- composite z-score [10]: 0.238

Compound: CCOC(=O)C1=CC[C@H]2C(=O)N(c3ccccc3)C(=O)[C@@H]12
- composite z-score [1]: -0.368
- composite z-score [2]: 0.606
- composite z-score [3]: 0.05
- composite z-score [4]: 1.07
- composite z-score [5]: 1.61
- composite z-score [6]: 1.37
- composite z-score [7]: 1.32
- z-score [8]: -0.775 (inactive)
- composite z-score [9]: 0.743
- composite z-score [10]: -0.0237

Compound: COc1ccc([C@H]2C[C@H]3C(I)=C[C@@H]2C(=O)[C@]32CO2)cc1
- composite z-score [1]: -0.434
- composite z-score [2]: 0.241
- composite z-score [3]: -0.12
- composite z-score [4]: 0.17
- composite z-score [5]: 0.0021
- composite z-score [6]: -0.645
- composite z-score [7]: -0.571
- z-score [8]: 2.29 (inactive)
- composite z-score [9]: 0.169
- composite z-score [10]: -0.0237

Compound: COCC(=C=CC[C@H](O)c1cccc(OCCO)c1)C[C@H](O)c1cc(Cl)cc(Cl)c1O
- composite z-score [1]: -0.173
- composite z-score [2]: 0.0375
- composite z-score [3]: -0.045
- composite z-score [4]: 0.502
- composite z-score [5]: 0.524
- composite z-score [6]: 0.79
- composite z-score [7]: 1.38
- z-score [8]: -0.578 (inactive)
- composite z-score [9]: 0.181
- composite z-score [10]: -0.281

Compound: COC(=O)c1c(CC[C@@H](CO)NC(=O)N[C@H](Cc2ccccc2)Cn2cc(-c3ccccn3)nn2)oc(C(C)=O)c1C(=O)OC
- composite z-score [1]: -0.241
- composite z-score [2]: 0.0467
- composite z-score [3]: -0.083
- composite z-score [4]: 0.19
- composite z-score [5]: -0.143
- composite z-score [6]: 0.813
- composite z-score [7]: 1.09
- z-score [8]: -0.533 (inactive)
- composite z-score [9]: -0.217
- composite z-score [10]: -0.271

Compound: COC(=O)[C@@]1(Cc2ccc(F)cc2)[C@H]2c3cc(C(=O)N(C)C)n(Cc4cc(C)n(C)n4)c3C[C@H]2CN1C(=O)c1ccccc1
- composite z-score [1]: 0.274
- composite z-score [2]: 0.85
- composite z-score [3]: -0.19
- composite z-score [4]: 0.515
- composite z-score [5]: 1.61
- composite z-score [6]: 1.66
- composite z-score [7]: 1.29
- z-score [8]: 0.0894 (inactive)
- composite z-score [9]: 0.967
- composite z-score [10]: 0.0139

Compound: CC(C)CN1C(=O)[C@@]2(c3ccc([N+](=O)[O-])cc3)CC(=O)N(C3CCCCC3)[C@@H]2c2ccc(CO)cc21
- composite z-score [1]: 0.206
- composite z-score [2]: -0.72
- composite z-score [3]: -0.0954
- composite z-score [4]: -0.991
- composite z-score [5]: -0.649
- composite z-score [6]: -0.303
- composite z-score [7]: -0.429
- z-score [8]: 0.953 (inactive)
- composite z-score [9]: -1.09
- composite z-score [10]: -0.0994

Compound: [N-]=[N+]=Nc1ccccc1C[C@]1(C(=O)NCc2ccccc2)N=C(c2ccc(OCCCO)cc2)O[C@H]1c1ccccc1N=[N+]=[N-]
- composite z-score [1]: -0.0447
- composite z-score [2]: 0.288
- composite z-score [3]: 0.189
- composite z-score [4]: 0.218
- composite z-score [5]: 1.49
- composite z-score [6]: 1.6
- composite z-score [7]: 1.06
- z-score [8]: -0.899 (inactive)
- composite z-score [9]: 0.726
- composite z-score [10]: -0.0672
